Rows were chosen to be rich in hits. Some 0.84% of all compounds tested hit in one or more screens of this group.
SRC1 inh: inhibitors of human steroid receptor coactivator 1 (SRC1). 360,000 compounds, 0.12% hits. HEK293 GAL4-SRC1 luciferase reporter, luminescence. Q15788. inhibition, % at 3.6 µM;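 active = inhibition above the campaign mean plus 3 SD, with each screening campaign given its own cutoff, cut at about 60% in these data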;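 also: 0% = DMSO treated cells and 100% = gossypol at 36 µM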
LRH-1 inv ag: inverse agonists of human LRH-1 (NR5A2); HEK293T StAR-luciferase reporter, LRH-1 transfected, 24 h; inhibition, % at 3.6 µM; 360,000 compounds, 0.13% hits; AID 602396;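 active = inhibition above the mean inhibition of all tested compounds plus 3 SD, cut at about 73% in these data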;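 also: 0% = DMSO wells and 100% = reporter-only cells lacking LRH-1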
SRC3 inh: inhibits human SRC3 coactivator. Q9Y6Q9. HEK293 GAL4-SRC3 luciferase reporter, luminescence. inhibition, % at 3.6 µM. 360,000 compounds, 0.17% hits;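 active = inhibition above a per-campaign cutoff, the mean of all compounds plus 3 SD, cut at about 60% in these data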;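 also: 0% = DMSO-treated cells and 100% = gossypol-treated cells at 36 µM; higher means less SRC3-driven luciferase light from the GAL4 reporter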
NR2F2 inh: NR2F2 (human) inhibition, primary screen; HEK293T NGFI-A luciferase reporter, luminescence; 370,000 compounds, 0.7% hits; inhibition, % at 8.6 µM; P24468;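 active = inhibition above a per-plate cutoff, mean inhibition of test wells between control levels plus 3 SD, cut at about 38% in these data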;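 also: cells cotransfected with COUP-TFII expression vector driving the NGFI-A reporter; 0% = median of COUP-TF2 test wells and 100% = reporter-only cells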
Target sequence (P24468 whole entry, looked up): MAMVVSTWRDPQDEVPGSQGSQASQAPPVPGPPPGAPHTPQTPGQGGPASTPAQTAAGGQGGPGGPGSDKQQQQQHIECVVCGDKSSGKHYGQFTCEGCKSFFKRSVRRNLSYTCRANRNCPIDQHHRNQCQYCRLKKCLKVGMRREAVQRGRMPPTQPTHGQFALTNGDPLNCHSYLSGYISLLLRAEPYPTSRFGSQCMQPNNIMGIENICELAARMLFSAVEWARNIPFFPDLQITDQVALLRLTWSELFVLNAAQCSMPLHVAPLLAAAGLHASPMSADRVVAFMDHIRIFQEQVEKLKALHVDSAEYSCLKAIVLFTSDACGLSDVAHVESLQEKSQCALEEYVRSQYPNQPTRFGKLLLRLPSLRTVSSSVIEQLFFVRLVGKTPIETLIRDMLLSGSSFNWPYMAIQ
NCOA2 inhibitor: human SRC2 (NCOA2) inhibition. Q15596. HEK293 GAL4-SRC2 luciferase reporter, luminescence. inhibition, % at 9 µM. 370,000 compounds, 0.17% hits;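 active = inhibition above the mean inhibition of all tested compounds plus 3 SD, set per campaign, cut at about 52% in these data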;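 also: 0% = DMSO treated cells and 100% = cells given Gossypol at 36 µM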
VP16 Luc counter: counter-screen for COUP-TFII antagonists: inhibitors of VP16. shares compounds with NR2F2 inh. HEK293 Gal4-VP16 luciferase reporter, luminescence. inhibition, % at 8.5 µM. 2,500 compounds, 25% hits. AID 687007; in the data active = inhibition above about 13%
COUP-TFII conf: COUP-TFII (NR2F2) inhibition, confirmation assay; shares compounds with NR2F2 inh; HEK293 NGFI-A luciferase reporter, luminescence; AID 687008; inhibition, % at 8.5 µM; 2,500 compounds, 45% hits;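 active = mean inhibition over three repeats above a set limit taken from the earlier primary screen, cut at about 38% in these data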;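 also: 100% = cells given the luciferase reporter alone without the COUP-TF2 vector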
* = called active by the depositor; x = not tested or not shown.

SMILES | SRC1 inh | LRH-1 inv ag | SRC3 inh | NR2F2 inh | NCOA2 inhibitor | VP16 Luc counter | COUP-TFII conf
CC(C)(C)OC(=O)NCc1cc2c(cc1/C=C/S(=O)(=O)NC1CCCC1)OCO2 | x | x | x | -9.3 | 8.3 | x | x
CN(Cc1ccccc1)S(=O)(=O)c1cccc(C(=O)OCc2ccccc2Cl)c1 | x | x | x | -20.6 | -1.9 | x | x
COC(=O)[C@]12C[C@H](CC(=O)N3CCN(C(=O)C4CC4)CC3)C(=O)N(Cc3ccccc3)C1=C[C@H](C1CCCC1)O[C@@H]2C | x | x | x | -2.4 | 12.4 | x | x
CCOC(=O)N1CCN(C(=O)C(NC(=O)c2ccc(C(C)(C)C)cc2)C(C)C)CC1 (centres undefined) | -6.6 | 9.6 | 1.4 | 39.8* | 25.6 | -4.0 | 0.1
CCC(CO)Oc1cc(NCc2ccccc2)c2ncn(C(C)C)c2c1 (centres undefined) | 9.9 | -9.3 | -25.8 | 25.5 | -11.3 | x | x
COc1ccccc1NC(=O)Cn1c(C)cc(=O)c2cccc(OC)c21 | 32.6 | 25.7 | 22.7 | 50.8* | 31.4 | 7.7 | 41.8*
CN(Cc1ccc(Cl)c(Cl)c1)C(=O)c1cccc(S(=O)(=O)N2CCN(Cc3ccccc3)CC2)c1 | -1.3 | 12.0 | 26.3 | 21.3 | 14.7 | x | x
CCOC(=O)c1ccc(-c2ccc(N3C(c4ccsc4)=Cc4ccc(F)cc4C3c3c[nH]c4ccc(C#N)cc34)cc2)cc1F (centres undefined) | x | 19.8 | x | 56.0* | 78.8* | -4.8 | -0.4
Cc1cc(C)cc(C(=O)OCCCN(C)C2CN(Cc3cn(Cc4cccc(F)c4)nn3)S(=O)(=O)C2)c1 (centres undefined) | x | x | x | 24.9 | 2.5 | x | x
O=C(COc1ccccc1C(=O)NCc1ccccc1)Nc1ccc(I)cc1 | x | x | x | 1.2 | -30.3 | x | x
COC(=O)c1ccc(CSc2nnc(CS(=O)Cc3ccc(Br)cc3)n2-c2ccccc2)cc1 (centres undefined) | -4.0 | 18.7 | 11.3 | 39.3* | 16.4 | 0.5 | 14.6
Cn1c(SC2CCCC2)nnc1-c1ccco1 | x | x | x | -17.4 | -29.8 | x | x
O=C(NCCc1cn2ccccc2n1)c1cc(COc2ccc3ncccc3c2)on1 | 15.1 | 16.6 | 32.6 | 64.2* | 2.0 | -3.1 | 83.0*
COc1cc(/C=C2\COC/C(=C\c3ccc(O)c(OC)c3)C2=O)ccc1O | -13.2 | -15.8 | 18.2 | 63.4* | -55.8 | 12.9 | 18.6
CC1CCc2c(sc(NC(=O)CSc3ncn[nH]3)c2C#N)C1 (centres undefined) | 44.2 | 46.8 | 53.4 | 85.9* | 82.0* | 79.9* | 84.1*
CC1(C)CC(N2CCCC2)=CC(=[N+]2CCCCC2)C1 | 43.4 | 52.8 | 30.2 | 55.8* | 8.5 | 8.1 | 44.6*
CCOC(=O)[C@]12CCCC=C1N(Cc1ccc(OC)cc1)C(=O)[C@@H]2CC(=O)NCCc1ccccc1OC | x | x | x | -0.6 | 5.1 | x | x
CN1CCCCC(NC(=O)C23CC4CC(CC(C4)C2)C3)C1=O (centres undefined) | x | x | x | -1.0 | 13.4 | x | x
COc1ccccc1N1CCN(C(=O)C2CCCN(S(=O)(=O)c3ccc4c(c3)CCCN4C(C)=O)C2)CC1 (centres undefined) | 20.5 | 10.3 | 34.2 | 44.4* | 20.9 | -11.8 | 26.8
COc1ccc2c(c1)N=CN1CCc3c([nH]c4ccccc34)C3=NCC[C@@]321 | x | x | x | -10.2 | x | x | x
CCCCn1nnnc1C1c2ccccc2OCC(=O)N1Cc1ccc2c(c1)OCO2 (centres undefined) | x | x | x | -2.1 | -4.9 | x | x
FC(F)(F)c1cccc(Cc2noc(CN3CCC(c4ccncc4)CC3)n2)c1 | 13.7 | 34.4 | 8.9 | 52.5* | 10.5 | 6.6 | 35.5
CN(Cc1cccc2cnccc12)C(=O)c1cc(COc2ccc(F)cc2F)on1 | 22.0 | 29.1 | 27.3 | 45.0* | 12.9 | -4.0 | 19.7
O=C(Nc1ccc2c(c1)OCCO2)C(c1cc2ccccc2o1)N1CCN(c2ccc(C(F)(F)F)cn2)CC1 (centres undefined) | 41.3 | 44.7 | 39.4 | 25.0 | 22.2 | x | x
COc1ccc(N(/N=C2\Sc3ccccc3C2=O)C(C)=O)cc1 | -107.8 | -97.9 | -68.1 | -13.4 | -44.1 | x | x
COc1ccc(OC)c(CC(=O)Nc2ccc3c(c2)CCC3)c1 | -5.4 | 14.2 | 6.1 | 8.2 | 14.8 | x | x
CN(C)S(=O)(=O)c1cccc(C(=O)NCC(=O)NC2CCN(Cc3ccccc3)CC2)c1 | -3.2 | 1.4 | -23.7 | -5.5 | -19.6 | x | x

Screening data: PubChem, The Scripps Research Institute Molecular Screening Center
